Assay outcomes as filed in PubChem BioAssay.
PK Bst – Pyruvate Kinase; Potency, µM; 1.2% of 51,000 active; AID 361, 2006; purified pyruvate kinase, luminescence ATP production; ribose 5-phosphate activator present at AC10; in the data active means potency below about 11 µM; inconclusive means mostly about 12 µM to 25 µM;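 the screen sought inhibitors and activators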;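 further: scaled between full activation by ribose 5 phosphate and full inhibition by luteolin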
GBA activity – Glucocerebrosidase; Lysosomal acid glucosylceramidase (Homo sapiens), P04062; purified enzyme, resorufin glucoside fluorescence (screen aimed at inhibitors), 20 min; Potency, µM; 1.1% of 48,000 active; AID 360, 2006; in the data active means potency below about 15 µM; inconclusive means mostly about 16 µM to 33 µM;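 further: the screen sought inhibitors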
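Normal human glucocerebrosidase (0.2 nM final) was assayed with resorufin β-D-glucopyranoside (30 uM final) in 50mM citric acid/KH2PO4, 10mM sodium taurocholate, 0.01% tween-20, pH 5.9. Compounds were titrated; fluorescence (Ex 548, Em 600) read after 20 min at RT.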
Luciferase inh – qHTS Assay for Inhibitors of Firefly Luciferase; purified firefly luciferase, luminescence, 8 min; Potency, µM (doses to about 57.1 µM), for inactives: at the top dose activity change, negative = inhibition, most hits filed as inhibitors; 2.2% of 72,000 active; active means well fitted inhibition curve with a large enough effect; inconclusive means small, poorly fitted or top-dose-only effect; further: on the % scale 0 is the no-effect control and ±100 the full control effect; nearly all actives have a fitted effect of over 40% in size
Target sequence (P08659 whole entry, looked up): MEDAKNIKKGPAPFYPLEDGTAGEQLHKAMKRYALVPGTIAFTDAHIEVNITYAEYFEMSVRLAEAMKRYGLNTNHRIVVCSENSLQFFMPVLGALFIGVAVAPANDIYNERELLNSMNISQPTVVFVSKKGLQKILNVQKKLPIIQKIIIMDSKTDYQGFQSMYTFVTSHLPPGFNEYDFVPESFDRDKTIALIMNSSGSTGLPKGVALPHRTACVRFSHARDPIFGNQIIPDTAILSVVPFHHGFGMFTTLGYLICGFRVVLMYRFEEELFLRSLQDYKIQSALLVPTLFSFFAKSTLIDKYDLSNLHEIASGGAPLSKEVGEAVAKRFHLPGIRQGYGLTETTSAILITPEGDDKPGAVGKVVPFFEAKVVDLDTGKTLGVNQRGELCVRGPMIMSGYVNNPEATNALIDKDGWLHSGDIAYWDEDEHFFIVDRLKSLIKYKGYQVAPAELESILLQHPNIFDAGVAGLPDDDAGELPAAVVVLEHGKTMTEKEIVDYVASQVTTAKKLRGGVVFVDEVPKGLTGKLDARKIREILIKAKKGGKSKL
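Luminescence read-out after 8 min at room temperature; enzyme reaction used luciferin plus 10 uM ATP (linear range) in imidazole buffer pH 7.2 with KCl, MgCl2, Tween 20 and BSA. Each sample was run as a titration.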
* marks the source's active call; other numbers are inactive results; i = inactive; u = inconclusive; x = no result shown; [ ] = dose if it differs, or a comment. Sampled rows, rich in hits. Any-hit rate of the full collection: about 3.4%. Potency means the concentration at half of the fitted maximal effect.

SMILES	PK Bst	GBA activity	Luciferase inh
COc1ccc(-c2nc3cnc(OC)nc3n(C)c2=O)cc1	x	x	0%[11.4 µM]
COc1ccc(CCN2C(=NC(=O)CCC(=O)O)SC3CS(=O)(=O)CC32)cc1OC (configuration not stated)	>57	>77	13µM*
CC(=O)NC12CC3CC(C1)CC(C(=O)OCC(=O)c1ccc4c(c1)OCCO4)(C3)C2	4.3*	>77	4µM*
Cc1cc(-c2nnc(-c3cc4ccccc4oc3=O)o2)c(C)n1-c1ccccc1	>57	>77	-3%
O=S1(=O)c2cccc3cccc(c23)N1Cc1nnc(-c2ccccc2Br)o1	2.1*	>77	3%
Cn1c(=O)n(Cc2ccccc2F)c(=O)c2c1nc1n2CCCN1CCc1ccccc1	>57	14*	-1%
C[C@@]12CCC(=O)C=C1CC[C@@H]1[C@@H]2[C@H](O)C[C@]2(C)[C@@H]1CC[C@]2(O)C(=O)CO	x	x	0%[25.5 µM]
COc1ccc(OC)c(S(=O)(=O)n2ccnc2)c1	x	x	3%
N#Cc1ccc(-c2nnnn2-c2ccc3c(c2)OCO3)cc1	>57	15*	0%
C=CCn1c(-c2cccs2)nc2nc3ccccc3nc21	x	>77	20µM*
COc1ccccc1-c1nc(-c2ccc(Br)cc2)no1	x	x	13µM*
CC(C)=CCC/C(C)=C/CO/N=C1/C[C@@H](O)[C@@H](O)[C@@H]2[C@@H]3C(=O)N(Cc4ccc5c(c4)OCO5)C(=O)[C@H]3CC[C@H]12	x	x	0%[11.4 µM]
NC(=O)c1ccccc1NS(=O)(=O)Cc1ccc(Cl)cc1	>57	>77	-2%
CCCS(=O)(=O)NCCc1cc2c(OC)ccc(OC)c2[nH]c1=O	6.4*	>77	-4%
Oc1cc(O)cc(/C=C\c2ccc(O)c(O)c2)c1	x	x	13µM*
Cc1ccc(-c2nc(-c3ccccn3)no2)cc1Cl	0.54*	>77	0.4µM*
CCN1CCN(c2ccc(NC(=O)c3cccnc3)cc2Cl)CC1	>57	6.3*	-2%
CC1(C)S[C@@H]2[C@H](NC(=O)[C@@H](NC(=O)N3CCNC3=O)c3ccccc3)C(=O)N2[C@H]1C(=O)O	x	x	1%[25.5 µM]
CCN1CCN(c2ccc(NC(=O)Cc3ccccc3)cc2)CC1	>57	i	0%
Cc1cccc(NC(=O)c2ccccc2O)c1C	x	x	-27%
COCc1nnc(NC(=O)c2ccco2)s1	>57	>77	-1%
CCCCNc1cc(C)nc(NCc2ccccc2)n1	>57	6.3*	-2%
CO[C@@H]1COC(=O)C/C=C\[C@H](C)COC(=O)[C@H](C)NC(=O)C/C=C\[C@H]1C	x	x	1%[11.4 µM]
Cc1cnc(CNc2ccnc(-c3ccccc3C(F)(F)F)n2)cn1	x	x	-2%[2.29 µM]
Cc1nc(/N=C(\N)Nc2ccccc2)nc2ccccc12	9.3*	x	-12%[25.5 µM]
SMILES	PK Bst	GBA activity	Luciferase inh
CCC(C(=O)NCc1ccco1)N(C(=O)CNS(=O)(=O)c1ccc(C)cc1)c1ccccc1OC (configuration not stated)	>57	>77	3%
Cc1ccc(C2C3CSCC=C3C(C#N)=C(N)C2(C#N)C#N)cc1 (configuration not stated)	>57	12*	-2%
Cc1noc(C)c1C(=O)N1CCC[C@@]2(CCN(c3ccccn3)C2)C1	x	x	1%[11.4 µM]
CC1CN(S(=O)(=O)c2ccc(NC(=O)c3cc(-c4ccccc4O)n[nH]3)cc2)CC(C)O1 (configuration not stated)	>57	7.6*	-2%
O=C(CCCCCN1C(=O)c2ccccc2C1=O)NCc1ccco1	>57	>77	-1%
Cc1nonc1NC(=O)Nc1cccnc1	>57	u	2%
CCOC(=O)N/N=C1/C[C@@H](O)[C@@H](O)[C@@H]2[C@@H]3C(=O)N(Cc4ccc5c(c4)OCO5)C(=O)[C@H]3CC[C@@H]12	x	x	-2%[11.4 µM]
CC(=O)CSCc1ccccn1	x	x	0%[11.4 µM]
COc1ccc(-c2csc3nc(C)n(-n4cccc4)c(=O)c23)cc1OC	x	>77	1%
N#Cc1cccc(-c2cncnc2NCc2cccs2)c1	x	x	-2%[2.29 µM]
CCOC(=O)c1c(C)[nH]c2ccc3c(c12)CN1CCc2cc(OC)ccc2[C@@H]1O3	x	x	1%
CCOC(=O)c1ccc2c(c1)nc(SCC(=O)N1CCCCC1)n2CC	>57	>77	-1%
O=C(Nc1ccc2nc(-c3cccs3)[nH]c2c1)c1cccs1	10*	i	13µM*
c1ccc(Cn2c(-c3ccco3)nc3nc4ccccc4nc32)cc1	>57	>77	-25%
CN(CC(=O)Nc1ccc2c(c1)OCCO2)S(=O)(=O)c1cccc2cccnc12	x	x	-17%
CCc1cc(C(=O)Cc2nc3ccccc3[nH]2)c(O)cc1O	>57	u	10µM*
CC(C)=C[C@H]1[C@@H](C(=O)Oc2ccccc2C(C)C)C1(C)C	x	x	1%[11.4 µM]
COc1ccccc1-c1nccc(Nc2ccc(F)cc2)n1	x	x	0%[2.29 µM]
O=C(/C=C/Nc1ccccc1Br)c1ccccn1	x	x	0.1µM*
O=C(c1cnccn1)N1CCC[C@@]2(CCN(Cc3cc(C(F)(F)F)cc(C(F)(F)F)c3)C2)C1	x	x	2%[11.4 µM]
CO[C@H]1C=CO[C@]2(C)Oc3c(C)c(O)c4c(O)c(c5c(c4c3C2=O)NC2(CCN(CC(C)C)CC2)N=5)=NC(=O)C(C)=CC=C[C@@H](C)[C@@H](O)[C@@H](C)[C@@H](O)[C@@H](C)[C@@H](OC(C)=O)[C@@H]1C	x	x	-2%[25.5 µM]
O=C(COc1ccccc1Cl)Nc1ccc(Cl)cn1	x	x	16µM*
Nc1ccn([C@H]2O[C@@H](COP(=O)(O)O)[C@@H](O)[C@H]2O)c(=O)n1	x	x	3%[11.4 µM]
CN(C)c1ncc2nc(-c3ccc(F)cc3)c(=O)n(C)c2n1	x	x	-2%[11.4 µM]
COc1ccc(-c2noc(-c3ccco3)n2)cc1OC	i	>77	13µM*
SMILES	PK Bst	GBA activity	Luciferase inh
COc1ccc([C@@H]2OC[C@]3(COC(C)=O)[C@H](C)C=C(C)[C@@H]2[C@H]3C)cc1	x	x	3%[11.4 µM]
Cc1c(NC(=O)c2cc(-n3cnnc3)ccc2Cl)cccc1-c1nc2ccccc2o1	5.7*	>77	7.9µM*
CCOC(=O)c1cnc2c(cnn2CC)c1NN=C(C)C	x	x	-1%
CCC(=O)N1CCN(c2ccc(NC(=O)c3cc4ccccc4o3)cc2Cl)CC1	>57	3.2*	-8%
CCN1C(=S)SC(=O)C1=C1C=C(C)N(Cc2ccco2)C(C)=C1	x	u	10µM*
COc1ccc(C2=Nn3c(nnc3-c3ccc(OC)cc3)SC2)cc1	>57	u	-2%
O=C(O)/C=C\c1ccc(O)c(O)c1	x	x	1%[11.4 µM]
Cc1occc1C(=O)Nc1ccc2c(c1)OCO2	>11	>77	u
COc1ccc2nc(N3CCCC3)[nH]c2c1	>11	u	-5%
O=C(c1cnccn1)N1CCC2(CCCN(Cc3nccs3)C2)CC1	x	x	1%[11.4 µM]
CCCCCCCCC(=O)NCc1cc(OC)c(O)cc1I	x	x	-2%
N#CCCn1c(=O)cnc2cnc(OCc3ccccc3)nc21	x	x	-1%[11.4 µM]
Cc1nc(N)nc2ccccc12	x	x	0%[11.4 µM]
O=C(NCc1ccc2c(c1)OCO2)c1cccs1	>57	>77	0%
COc1ncc2nc(-c3ccc(Cl)cc3)c(=O)n(Cc3cccs3)c2n1	x	x	-2%[11.4 µM]
COc1ccccc1N1CCN(CC(=O)Nc2ccc(C)c(F)c2)CC1	>57	>77	2%
COc1ccc(-c2cn3c(n2)CCC3)cc1	x	x	16µM*
COc1ccc(-c2nc3cnc(N4CCOCC4)nc3n(CCc3ccccc3)c2=O)cc1	x	x	-1%[11.4 µM]
O=C(CSc1ncc(-c2ccccc2)n1CC1CCCO1)N1CCCCC1 (configuration not stated)	>57	>77	-4%
CCNc1ncc2ncc(=O)n(C3CC3)c2n1	x	x	1%[11.4 µM]
O=C(Nc1ccc2nccnc2c1)c1cnccn1	>57	>77	-7%
CN1CCN(c2ncc3nc(-c4cc(F)cc(F)c4)c(=O)n(CCc4ccccc4)c3n2)CC1	x	x	2%[11.4 µM]
Nc1ccc(-c2nc3ccccc3[nH]2)cc1	x	x	16µM*
CCNc1ncc2nc(CCc3ccccc3)c(=O)n(Cc3ccc(F)cc3)c2n1	x	x	1%[11.4 µM]
